Measurements published in PubChem BioAssay AID1159580 (chemical genetic matrix, 2015).
Where “and” joins values, the source holds several entries; their conditions need not be identical. Identical values can stand only once. Among all 5,500 compounds or so, about 2,000 (36%) were called active. Inconclusive results (about 18%) are left out. The list shows a part of the results. A number with no mark means an inactive call. Rule as the data show it: active = normalized growth mostly below about 0.91 (no sharp cut-off); inconclusive = no clear call, values can overlap the other calls; inactive = mostly above about 0.92.

Test: chemical genetic growth profiling, strain panel (AID 1159580);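 also: tested at 20 µM; growth read once vehicle control cultures reached saturation at 30 °C; 1 = growth at the plate median or of vehicle wells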
Conditions: S. cerevisiae deletion strains, growth OD

CC(C)=CCC1=C(O)c2ccccc2C(=O)C1=O
normalized growth (locus YAL013W, strain DEP1, stronger effect = lower value): 0.949 | normalized growth (locus YAL021C, strain ccr4, stronger effect = lower value): 0.748 (active) | normalized growth (locus YAL026C, strain drs2, stronger effect = lower value): 0.472 (active) | normalized growth (locus YAL030W, strain snc1, stronger effect = lower value): 0.799 (active) | normalized growth (locus YBL061C, strain skt5, stronger effect = lower value): 0.774 (active) | normalized growth (locus YBR009C, strain hhf1, stronger effect = lower value): 0.804 (active) | normalized growth (locus YBR021W, strain FUR4, stronger effect = lower value): 1.05 | normalized growth (locus YBR023C, strain chs3, stronger effect = lower value): 0.749 (active) | normalized growth (locus YBR171W, strain sec66, stronger effect = lower value): 0.707 (active) | normalized growth (locus YBR229C, strain ROT2, stronger effect = lower value): 0.963 | normalized growth (locus YBR231C, strain swc5, stronger effect = lower value): 0.718 (active) | normalized growth (locus YBR279W, strain paf1, stronger effect = lower value): 0.76 (active) | normalized growth (locus YCL011C, strain gbp2, stronger effect = lower value): 0.795 (active) | normalized growth (locus YCL016C, strain dcc1, stronger effect = lower value): 0.762 (active) | normalized growth (locus YCL029C, strain bik1, stronger effect = lower value): 0.899 (active) | normalized growth (locus YCL069W, strain vba3, stronger effect = lower value): 0.675 (active) | normalized growth (locus YCR088W, strain abp1, stronger effect = lower value): 0.799 (active) | normalized growth (locus YDL005C, strain med2, stronger effect = lower value): 0.759 (active) | normalized growth (locus YDL035C, strain GPR1, stronger effect = lower value): 0.97 | normalized growth (locus YDL040C, strain nat1, stronger effect = lower value): 0.843 (active) | normalized growth (locus YDL074C, strain BRE1, stronger effect = lower value): 0.994 | normalized growth (locus YDL101C, strain DUN1, stronger effect = lower value): 0.951 | normalized growth (locus YDL134C, strain PPH21, stronger effect = lower value): 0.958 | normalized growth (locus YDL185W, strain tfp1, stronger effect = lower value): 0.86 (active) | normalized growth (locus YDL192W, strain arf1, stronger effect = lower value): 0.896 (active) | normalized growth (locus YDR001C, strain nth1, stronger effect = lower value): 0.816 (active) | normalized growth (locus YDR069C, strain doa4, stronger effect = lower value): 0.719 (active) | normalized growth (locus YDR101C, strain arx1, stronger effect = lower value): 0.941 | normalized growth (locus YDR137W, strain rgp1, stronger effect = lower value): 0.328 (active) | normalized growth (locus YDR150W, strain NUM1, stronger effect = lower value): 0.934 | normalized growth (locus YDR159W, strain sac3, stronger effect = lower value): 0.549 (active) | normalized growth (locus YDR162C, strain NBP2, stronger effect = lower value): 0.872 | normalized growth (locus YDR195W, strain ref2): 0.976 | normalized growth (locus YDR297W, strain sur2, stronger effect = lower value): 0.832 (active) | normalized growth (locus YDR318W, strain mcm21, stronger effect = lower value): 0.902 (active) | normalized growth (locus YDR334W, strain swr1, stronger effect = lower value): 0.795 (active) | normalized growth (locus YDR335W, strain msn5, stronger effect = lower value): 0.514 (active) | normalized growth (locus YDR388W, stronger effect = lower value): 0.928 (active) | normalized growth (locus YDR392W, strain spt3, stronger effect = lower value): 0.703 (active) | normalized growth (locus YDR502C, strain sam2, stronger effect = lower value): 0.968 | normalized growth (locus YEL003W, strain gim4, stronger effect = lower value): 0.788 (active) | normalized growth (locus YEL037C, strain rad23, stronger effect = lower value): 0.825 (active) | normalized growth (locus YEL061C, strain CIN8 (second series), stronger effect = lower value): 0.799 (active) | normalized growth (locus YEL061C, strain CIN8, stronger effect = lower value): 0.932 | normalized growth (locus YER015W, strain faa2, stronger effect = lower value): 0.648 (active) | normalized growth (locus YER016W, strain bim1, stronger effect = lower value): 0.635 (active) | normalized growth (locus YER110C, stronger effect = lower value): 0.96 | normalized growth (locus YER111C, strain swi4, stronger effect = lower value): 0.564 (active) | normalized growth (locus YER155C, strain BEM2 (second series), stronger effect = lower value): 0.792 (active) | normalized growth (locus YER155C, strain BEM2, stronger effect = lower value): 0.962 | normalized growth (locus YER167W, strain BCK2, stronger effect = lower value): 0.956 | normalized growth (locus YFR010W, strain ubp6, stronger effect = lower value): 0.752 (active) | normalized growth (locus YGL078C, strain dbp3, stronger effect = lower value): 0.914 (active) | normalized growth (locus YGL086W, strain mad1, stronger effect = lower value): 0.879 (active) | normalized growth (locus YGL167C, strain pmr1, stronger effect = lower value): 0.0913 (active) | normalized growth (locus YGL173C, strain kem1, stronger effect = lower value): 0.745 (active) | normalized growth (locus YGL227W, strain vid30, stronger effect = lower value): 0.767 (active) | normalized growth (locus YGL240W, strain doc1, stronger effect = lower value): 0.924 | normalized growth (locus YGL248W, strain PDE1, stronger effect = lower value): 0.964 | normalized growth (locus YGL253W, strain hxk2, stronger effect = lower value): 0.592 (active) | normalized growth (locus YGR078C, strain PAC10, stronger effect = lower value): 0.986 | normalized growth (locus YGR135W, strain pre9, stronger effect = lower value): 0.953 | normalized growth (locus YGR229C, strain SMI1, stronger effect = lower value): 0.992 | normalized growth (locus YGR252W, strain gcn5, stronger effect = lower value): 1 | normalized growth (locus YHR013C, strain ard1, stronger effect = lower value): 0.904 | normalized growth (locus YHR027C, strain rpn1, stronger effect = lower value): 0.537 (active) | normalized growth (locus YHR030C, strain SLT2, stronger effect = lower value): 0.936 and 0.964 | normalized growth (locus YHR079C, strain IRE1 (second series), stronger effect = lower value): 0.941 | normalized growth (locus YHR079C, strain IRE1, stronger effect = lower value): 0.961 | normalized growth (locus YHR094C, strain hxt1, stronger effect = lower value): 0.96 | normalized growth (locus YHR129C, strain ARP1, stronger effect = lower value): 0.952 | normalized growth (locus YHR142W, strain chs7, stronger effect = lower value): 0.421 (active) | normalized growth (locus YHR200W, strain rpn10, stronger effect = lower value): 0.932 | normalized growth (locus YIL066C, strain RNR3, stronger effect = lower value): 0.965 | normalized growth (locus YIL073C, strain SPO22, stronger effect = lower value): 0.824 | normalized growth (locus YIL125W, strain kgd1, stronger effect = lower value): 0.93 (active) | normalized growth (locus YIR030C, strain dcg1, stronger effect = lower value): 0.945 | normalized growth (locus YJL092W, strain hpr5, stronger effect = lower value): 0.793 (active) | normalized growth (locus YJL095W, strain BCK1 (second series), stronger effect = lower value): 0.675 (active) | normalized growth (locus YJL095W, strain BCK1, stronger effect = lower value): 0.944 and 0.936 | normalized growth (locus YJL115W, strain asf1, stronger effect = lower value): 0.861 (active) | normalized growth (locus YJL129C, strain trk1, stronger effect = lower value): 0.554 (active) | normalized growth (locus YJL134W, strain LCB3, stronger effect = lower value): 0.95 | normalized growth (locus YJL154C, strain vps35, stronger effect = lower value): 0.815 (active) | normalized growth (locus YJL164C, strain tpk1, stronger effect = lower value): 0.775 (active) | normalized growth (locus YJL166W, strain qcr8, stronger effect = lower value): 0.714 (active) | normalized growth (locus YJL168C, strain set2, stronger effect = lower value): 0.95 | normalized growth (locus YJL187C, strain SWE1 (second series), stronger effect = lower value): 0.957 | normalized growth (locus YJL187C, strain SWE1, stronger effect = lower value): 0.789 (active) | normalized growth (locus YJR043C, strain POL32, stronger effect = lower value): 1.04 | normalized growth (locus YJR066W, strain TOR1, stronger effect = lower value): 0.875
